# Reference: PMC7862700, “An all-to-all approach to the identification of sequence-specific readers for epigenetic DNA modifications on cytosine”
# Key:
# Assay in all cases: DAPPL (digital affinity profiling via proximity ligation, sequencing); 10 mM Tris-HCl pH 7.5, 50 mM NaCl, 1 mM DTT, 4% glycerol, room temperature, 30 min; GST-TFs on glutathione beads, 16-mer random dsDNA library, 0.1% formaldehyde crosslink after washing; high values mean tight binding
# FLI1 = biological target: T1, FLI1 (Homo sapiens, UniProt Q01543 1-452); conditions: protein: recombinant; tags: N-terminal GST; dsDNA, one strand shown
# T1 sequence: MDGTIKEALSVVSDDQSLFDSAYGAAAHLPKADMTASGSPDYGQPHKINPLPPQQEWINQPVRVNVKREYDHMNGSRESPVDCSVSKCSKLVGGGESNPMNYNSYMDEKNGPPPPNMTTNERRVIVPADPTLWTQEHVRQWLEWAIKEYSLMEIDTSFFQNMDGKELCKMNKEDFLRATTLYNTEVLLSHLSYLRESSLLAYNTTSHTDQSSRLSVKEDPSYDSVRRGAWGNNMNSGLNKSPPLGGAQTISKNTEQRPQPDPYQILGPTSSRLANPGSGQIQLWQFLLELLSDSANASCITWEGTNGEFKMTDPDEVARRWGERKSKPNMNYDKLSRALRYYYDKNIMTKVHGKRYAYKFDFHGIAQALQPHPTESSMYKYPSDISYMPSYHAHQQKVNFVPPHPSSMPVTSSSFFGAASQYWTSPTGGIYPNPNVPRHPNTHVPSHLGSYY
# How it was run: (§1)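 Human transcription factors carrying a GST fusion were produced in yeast, bound to glutathione beads, tagged with DNA barcodes and pooled together with a tag-only sample. Each pool was held with 200 nmole of a random double-stranded 16-mer DNA library in Tris/NaCl/DTT/glycerol buffer for 30 min at room temperature, then washed, crosslinked in 0.1% formaldehyde, proximity-ligated with BsaI/T4 ligase (1 h, 37 °C), PCR-amplified and sequenced on an Illumina NextSeq500. Binding signal is the read frequency of each hexamer for a given factor divided by its frequency in the tag-only sample.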
# ELK1 = biological target: T2, ELK1 (Homo sapiens, UniProt P19419 1-428); conditions: protein: recombinant; tags: N-terminal GST; dsDNA, one strand shown
# T2 sequence: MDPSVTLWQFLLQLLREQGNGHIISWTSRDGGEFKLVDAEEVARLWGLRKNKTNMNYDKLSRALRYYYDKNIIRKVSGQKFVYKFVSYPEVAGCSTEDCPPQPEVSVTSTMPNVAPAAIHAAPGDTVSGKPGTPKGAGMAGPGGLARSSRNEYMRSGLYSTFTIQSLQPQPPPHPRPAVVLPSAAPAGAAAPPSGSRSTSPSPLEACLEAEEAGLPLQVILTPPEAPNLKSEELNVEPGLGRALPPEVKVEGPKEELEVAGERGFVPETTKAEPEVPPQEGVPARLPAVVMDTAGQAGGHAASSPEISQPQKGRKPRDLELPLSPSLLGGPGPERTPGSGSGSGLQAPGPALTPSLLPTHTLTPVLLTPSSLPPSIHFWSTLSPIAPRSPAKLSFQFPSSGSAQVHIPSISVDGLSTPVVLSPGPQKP
# How it was run: as §1
# GABPA = biological target: T3, GABPA (Homo sapiens, UniProt Q06546 1-454); conditions: protein: recombinant; tags: N-terminal GST; dsDNA, one strand shown
# T3 sequence: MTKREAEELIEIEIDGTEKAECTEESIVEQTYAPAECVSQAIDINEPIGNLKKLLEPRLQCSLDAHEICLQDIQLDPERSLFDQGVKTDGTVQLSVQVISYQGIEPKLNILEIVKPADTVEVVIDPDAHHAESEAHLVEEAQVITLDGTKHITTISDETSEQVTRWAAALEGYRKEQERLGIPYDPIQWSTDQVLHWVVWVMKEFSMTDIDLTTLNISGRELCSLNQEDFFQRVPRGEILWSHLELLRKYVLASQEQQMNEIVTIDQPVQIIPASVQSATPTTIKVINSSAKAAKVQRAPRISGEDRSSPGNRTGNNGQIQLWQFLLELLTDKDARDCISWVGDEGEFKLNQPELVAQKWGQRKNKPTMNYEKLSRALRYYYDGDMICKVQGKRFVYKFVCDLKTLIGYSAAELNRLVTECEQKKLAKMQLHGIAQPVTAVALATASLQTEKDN
# How it was run: as §1
# ERG = biological target: T4, ERG (Homo sapiens, UniProt P11308 1-479); conditions: protein: recombinant; tags: N-terminal GST; dsDNA, one strand shown
# T4 sequence: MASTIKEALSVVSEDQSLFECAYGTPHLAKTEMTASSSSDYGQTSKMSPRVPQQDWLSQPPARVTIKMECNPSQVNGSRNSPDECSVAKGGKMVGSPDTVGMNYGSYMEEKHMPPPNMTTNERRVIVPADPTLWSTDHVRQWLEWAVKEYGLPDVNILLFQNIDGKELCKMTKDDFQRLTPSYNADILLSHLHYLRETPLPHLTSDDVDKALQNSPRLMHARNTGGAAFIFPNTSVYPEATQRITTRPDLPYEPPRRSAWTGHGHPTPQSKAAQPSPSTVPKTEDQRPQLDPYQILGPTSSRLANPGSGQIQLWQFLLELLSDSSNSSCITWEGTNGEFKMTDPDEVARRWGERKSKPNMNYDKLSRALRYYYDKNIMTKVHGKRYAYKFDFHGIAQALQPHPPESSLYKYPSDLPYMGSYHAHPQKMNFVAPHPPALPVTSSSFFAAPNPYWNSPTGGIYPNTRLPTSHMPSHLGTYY
# How it was run: as §1
# ELF1 = ELF1 (Homo sapiens, UniProt P32519 1-619); conditions: protein: recombinant; tags: N-terminal GST; dsDNA, one strand shown
# How it was run: as §1
# EHF = biological target: T5, EHF (Homo sapiens, UniProt Q9NZC4 1-300); conditions: protein: recombinant; tags: N-terminal GST; dsDNA, one strand shown
# T5 sequence: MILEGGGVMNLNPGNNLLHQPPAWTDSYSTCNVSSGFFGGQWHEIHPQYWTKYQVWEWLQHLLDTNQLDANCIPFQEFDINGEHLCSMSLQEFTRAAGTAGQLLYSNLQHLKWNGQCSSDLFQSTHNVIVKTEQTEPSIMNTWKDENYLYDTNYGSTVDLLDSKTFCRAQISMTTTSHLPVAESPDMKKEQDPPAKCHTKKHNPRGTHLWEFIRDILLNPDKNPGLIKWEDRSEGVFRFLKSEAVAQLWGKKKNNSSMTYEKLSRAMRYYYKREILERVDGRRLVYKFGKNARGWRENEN
# How it was run: as §1
# SPI1 = SPI1 (Homo sapiens, UniProt P17947 1-270); conditions: protein: recombinant; tags: N-terminal GST; dsDNA, one strand shown
# How it was run: as §1
# SPIB = SPIB (Homo sapiens, UniProt Q01892 1-262); conditions: protein: recombinant; tags: N-terminal GST; dsDNA, one strand shown
# How it was run: as §1
# ELK3 = biological target: T6, ELK3 (Homo sapiens, UniProt P41970 1-407); conditions: protein: recombinant; tags: N-terminal GST; dsDNA, one strand shown
# T6 sequence: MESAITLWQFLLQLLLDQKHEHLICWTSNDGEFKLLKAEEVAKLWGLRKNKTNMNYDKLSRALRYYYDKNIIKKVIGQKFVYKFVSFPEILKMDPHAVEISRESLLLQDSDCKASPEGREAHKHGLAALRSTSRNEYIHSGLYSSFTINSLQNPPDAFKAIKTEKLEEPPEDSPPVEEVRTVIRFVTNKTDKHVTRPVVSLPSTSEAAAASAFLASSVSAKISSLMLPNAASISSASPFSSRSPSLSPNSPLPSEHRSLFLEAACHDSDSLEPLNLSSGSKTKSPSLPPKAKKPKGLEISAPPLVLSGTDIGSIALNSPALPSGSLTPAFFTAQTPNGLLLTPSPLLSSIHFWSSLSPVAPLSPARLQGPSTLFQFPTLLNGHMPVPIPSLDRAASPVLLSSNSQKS
# How it was run: as §1
# FEV = biological target: T7, FEV (Homo sapiens, UniProt Q99581 1-238); conditions: protein: recombinant; tags: N-terminal GST; dsDNA, one strand shown
# T7 sequence: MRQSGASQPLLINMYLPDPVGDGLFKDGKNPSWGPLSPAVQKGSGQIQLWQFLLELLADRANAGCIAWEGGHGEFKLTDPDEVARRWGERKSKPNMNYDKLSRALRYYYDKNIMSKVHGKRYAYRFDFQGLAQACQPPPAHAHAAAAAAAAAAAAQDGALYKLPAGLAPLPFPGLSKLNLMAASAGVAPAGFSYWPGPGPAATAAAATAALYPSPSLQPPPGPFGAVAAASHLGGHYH
# How it was run: as §1
# ETV5 = ETV5 (Homo sapiens, UniProt P41161 1-510); conditions: protein: recombinant; tags: N-terminal GST; dsDNA, one strand shown
# How it was run: as §1
# HSF1 = HSF1 (Homo sapiens, UniProt Q00613 1-529); conditions: protein: recombinant; tags: N-terminal GST; chain copies: 3; dsDNA, one strand shown
# How it was run: as §1
# SPIC = biological target: T8, SPIC (Homo sapiens, UniProt Q8N5J4 1-248); conditions: protein: recombinant; tags: N-terminal GST; dsDNA, one strand shown
# T8 sequence: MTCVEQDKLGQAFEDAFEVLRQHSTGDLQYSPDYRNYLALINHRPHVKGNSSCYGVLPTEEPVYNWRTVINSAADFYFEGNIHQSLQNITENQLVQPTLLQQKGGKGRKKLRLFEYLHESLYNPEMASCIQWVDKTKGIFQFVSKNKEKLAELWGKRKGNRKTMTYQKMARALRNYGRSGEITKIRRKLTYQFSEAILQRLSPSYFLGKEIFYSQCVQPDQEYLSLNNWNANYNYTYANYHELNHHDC
# How it was run: as §1
# ELF4 = ELF4 (Homo sapiens, UniProt Q99607 1-663); conditions: protein: recombinant; tags: N-terminal GST; dsDNA, one strand shown
# How it was run: as §1
# ELK4 = biological target: T9, ELK4 (Homo sapiens, UniProt P28324-2 1-405); conditions: protein: recombinant; tags: N-terminal GST; dsDNA, one strand shown
# T9 sequence: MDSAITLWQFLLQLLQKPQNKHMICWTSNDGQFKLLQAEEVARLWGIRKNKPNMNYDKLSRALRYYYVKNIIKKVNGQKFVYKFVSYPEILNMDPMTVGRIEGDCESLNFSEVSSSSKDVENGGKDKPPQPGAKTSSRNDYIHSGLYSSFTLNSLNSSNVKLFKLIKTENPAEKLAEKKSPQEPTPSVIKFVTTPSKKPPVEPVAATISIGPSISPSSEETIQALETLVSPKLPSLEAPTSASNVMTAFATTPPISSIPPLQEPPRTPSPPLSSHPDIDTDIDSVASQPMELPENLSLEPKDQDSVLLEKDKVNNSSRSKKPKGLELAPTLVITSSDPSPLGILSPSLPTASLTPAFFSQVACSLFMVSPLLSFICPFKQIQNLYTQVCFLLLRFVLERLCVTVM
# How it was run: as §1
# ETV2 = biological target: T10, ETV2 (Homo sapiens, UniProt O00321 1-342); conditions: protein: recombinant; tags: N-terminal GST; dsDNA, one strand shown
# T10 sequence: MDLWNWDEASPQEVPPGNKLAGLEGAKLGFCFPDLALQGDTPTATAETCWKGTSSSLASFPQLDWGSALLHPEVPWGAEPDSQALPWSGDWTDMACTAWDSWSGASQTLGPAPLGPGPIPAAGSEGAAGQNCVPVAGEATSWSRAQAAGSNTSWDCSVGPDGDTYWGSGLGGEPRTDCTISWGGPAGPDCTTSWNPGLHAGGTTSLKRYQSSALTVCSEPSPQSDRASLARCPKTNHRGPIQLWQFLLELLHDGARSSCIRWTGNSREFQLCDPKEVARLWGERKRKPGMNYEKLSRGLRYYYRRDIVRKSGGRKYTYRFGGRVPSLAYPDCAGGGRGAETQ
# How it was run: as §1
# ELF3 = biological target: T11, ELF3 (Homo sapiens, UniProt P78545 1-371); conditions: protein: recombinant; tags: N-terminal GST; dsDNA, one strand shown
# T11 sequence: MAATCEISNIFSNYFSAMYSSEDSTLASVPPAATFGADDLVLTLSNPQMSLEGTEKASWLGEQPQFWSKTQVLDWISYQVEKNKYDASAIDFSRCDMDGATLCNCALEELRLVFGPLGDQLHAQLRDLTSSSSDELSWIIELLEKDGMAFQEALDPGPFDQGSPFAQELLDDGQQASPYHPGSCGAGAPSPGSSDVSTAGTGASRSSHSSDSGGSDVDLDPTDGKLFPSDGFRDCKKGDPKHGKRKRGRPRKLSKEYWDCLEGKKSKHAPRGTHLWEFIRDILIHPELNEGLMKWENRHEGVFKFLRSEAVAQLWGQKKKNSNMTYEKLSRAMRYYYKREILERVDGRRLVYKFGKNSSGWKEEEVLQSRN
# How it was run: as §1
# CRX = CRX (Homo sapiens, UniProt O43186 1-299); conditions: protein: recombinant; tags: N-terminal GST; dsDNA, one strand shown
# How it was run: as §1
# ETV1 = ETV1 (Homo sapiens, UniProt P50549 1-477); conditions: protein: recombinant; tags: N-terminal GST; dsDNA, one strand shown
# How it was run: as §1
# Sequence of HSF1 (Q00613 whole entry): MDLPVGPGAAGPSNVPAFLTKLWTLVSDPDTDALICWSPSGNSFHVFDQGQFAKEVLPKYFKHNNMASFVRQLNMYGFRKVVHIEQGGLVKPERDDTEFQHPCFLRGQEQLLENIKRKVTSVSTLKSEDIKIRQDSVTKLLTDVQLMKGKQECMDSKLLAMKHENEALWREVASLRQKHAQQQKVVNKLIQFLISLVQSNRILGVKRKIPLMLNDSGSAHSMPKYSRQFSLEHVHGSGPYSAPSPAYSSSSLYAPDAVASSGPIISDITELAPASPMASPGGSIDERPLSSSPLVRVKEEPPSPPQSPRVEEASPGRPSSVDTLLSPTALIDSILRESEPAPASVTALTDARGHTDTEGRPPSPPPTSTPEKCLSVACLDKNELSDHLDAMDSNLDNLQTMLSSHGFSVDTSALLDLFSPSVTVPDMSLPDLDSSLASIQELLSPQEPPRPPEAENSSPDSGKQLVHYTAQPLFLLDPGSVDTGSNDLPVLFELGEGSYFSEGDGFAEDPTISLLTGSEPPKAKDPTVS
# Sequence of ETV1 (P50549 whole entry): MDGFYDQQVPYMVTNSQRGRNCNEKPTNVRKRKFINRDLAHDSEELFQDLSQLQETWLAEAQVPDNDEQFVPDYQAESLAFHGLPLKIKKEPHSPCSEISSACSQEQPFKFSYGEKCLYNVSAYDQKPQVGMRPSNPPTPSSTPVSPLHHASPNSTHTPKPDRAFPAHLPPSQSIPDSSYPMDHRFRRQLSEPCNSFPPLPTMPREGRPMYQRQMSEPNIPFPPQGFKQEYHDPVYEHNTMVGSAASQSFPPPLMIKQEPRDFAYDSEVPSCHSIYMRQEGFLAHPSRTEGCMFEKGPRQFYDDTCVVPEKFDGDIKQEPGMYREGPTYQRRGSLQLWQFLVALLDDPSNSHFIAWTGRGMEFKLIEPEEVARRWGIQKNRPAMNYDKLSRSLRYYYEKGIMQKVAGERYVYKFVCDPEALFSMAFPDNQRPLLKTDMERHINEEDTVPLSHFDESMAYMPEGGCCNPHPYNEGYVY
# Sequence of ELF4 (Q99607 whole entry): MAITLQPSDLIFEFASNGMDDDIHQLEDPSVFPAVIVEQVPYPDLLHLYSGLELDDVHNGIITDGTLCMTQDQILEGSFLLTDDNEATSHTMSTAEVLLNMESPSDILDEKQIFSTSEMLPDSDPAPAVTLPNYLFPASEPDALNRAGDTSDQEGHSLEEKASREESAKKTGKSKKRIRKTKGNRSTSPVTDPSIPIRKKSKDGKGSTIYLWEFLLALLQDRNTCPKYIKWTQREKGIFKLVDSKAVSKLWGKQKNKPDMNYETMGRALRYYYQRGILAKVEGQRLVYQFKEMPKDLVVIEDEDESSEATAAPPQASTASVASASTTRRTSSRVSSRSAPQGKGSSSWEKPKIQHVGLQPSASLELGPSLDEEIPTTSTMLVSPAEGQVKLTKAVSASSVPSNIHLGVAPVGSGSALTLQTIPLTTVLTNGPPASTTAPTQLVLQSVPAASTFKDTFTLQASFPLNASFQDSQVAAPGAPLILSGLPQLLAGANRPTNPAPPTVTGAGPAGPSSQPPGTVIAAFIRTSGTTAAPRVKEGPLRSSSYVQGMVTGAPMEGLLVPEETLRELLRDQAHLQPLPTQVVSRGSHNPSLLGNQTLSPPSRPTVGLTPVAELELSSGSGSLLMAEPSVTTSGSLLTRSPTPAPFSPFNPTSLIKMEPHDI
# Sequence of ELF1 (P32519 whole entry): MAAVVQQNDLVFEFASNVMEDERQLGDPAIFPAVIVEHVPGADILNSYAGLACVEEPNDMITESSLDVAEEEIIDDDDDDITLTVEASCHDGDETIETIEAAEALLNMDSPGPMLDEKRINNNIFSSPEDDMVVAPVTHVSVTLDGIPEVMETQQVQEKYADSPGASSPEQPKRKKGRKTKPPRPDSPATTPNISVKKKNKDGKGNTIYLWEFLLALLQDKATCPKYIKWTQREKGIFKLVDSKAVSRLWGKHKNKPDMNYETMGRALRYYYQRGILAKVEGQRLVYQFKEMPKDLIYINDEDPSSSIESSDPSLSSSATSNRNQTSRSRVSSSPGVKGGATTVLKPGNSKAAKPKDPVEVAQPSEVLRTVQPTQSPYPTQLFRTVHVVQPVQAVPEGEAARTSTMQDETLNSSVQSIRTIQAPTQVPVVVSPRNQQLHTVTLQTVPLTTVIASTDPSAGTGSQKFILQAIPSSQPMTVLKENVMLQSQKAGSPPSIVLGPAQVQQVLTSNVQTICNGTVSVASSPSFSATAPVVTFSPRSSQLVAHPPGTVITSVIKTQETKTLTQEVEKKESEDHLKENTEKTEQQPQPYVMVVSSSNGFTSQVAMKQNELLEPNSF
# Sequence of CRX (O43186 whole entry): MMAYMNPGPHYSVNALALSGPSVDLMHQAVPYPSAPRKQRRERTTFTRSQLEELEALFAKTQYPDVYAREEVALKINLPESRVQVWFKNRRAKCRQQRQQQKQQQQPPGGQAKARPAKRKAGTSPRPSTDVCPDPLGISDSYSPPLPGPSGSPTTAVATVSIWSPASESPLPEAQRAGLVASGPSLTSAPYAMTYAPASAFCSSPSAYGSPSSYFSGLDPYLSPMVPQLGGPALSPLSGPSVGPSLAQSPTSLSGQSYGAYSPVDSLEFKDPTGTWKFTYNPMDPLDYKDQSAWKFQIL
# Sequence of ETV5 (P41161 whole entry): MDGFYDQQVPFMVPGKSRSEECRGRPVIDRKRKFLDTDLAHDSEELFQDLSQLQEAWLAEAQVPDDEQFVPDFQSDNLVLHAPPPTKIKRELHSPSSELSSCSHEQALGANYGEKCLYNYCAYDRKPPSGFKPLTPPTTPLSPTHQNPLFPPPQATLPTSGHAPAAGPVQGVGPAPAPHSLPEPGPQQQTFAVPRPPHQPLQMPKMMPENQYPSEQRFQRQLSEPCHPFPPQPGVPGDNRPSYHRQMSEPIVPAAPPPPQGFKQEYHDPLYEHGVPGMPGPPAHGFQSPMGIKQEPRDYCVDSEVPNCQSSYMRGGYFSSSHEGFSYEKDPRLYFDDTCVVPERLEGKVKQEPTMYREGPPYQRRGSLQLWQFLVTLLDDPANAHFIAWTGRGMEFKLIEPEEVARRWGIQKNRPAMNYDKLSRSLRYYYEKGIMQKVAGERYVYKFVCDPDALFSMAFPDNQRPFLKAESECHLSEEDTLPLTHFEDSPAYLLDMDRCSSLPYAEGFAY
# Sequence of SPIB (Q01892 whole entry): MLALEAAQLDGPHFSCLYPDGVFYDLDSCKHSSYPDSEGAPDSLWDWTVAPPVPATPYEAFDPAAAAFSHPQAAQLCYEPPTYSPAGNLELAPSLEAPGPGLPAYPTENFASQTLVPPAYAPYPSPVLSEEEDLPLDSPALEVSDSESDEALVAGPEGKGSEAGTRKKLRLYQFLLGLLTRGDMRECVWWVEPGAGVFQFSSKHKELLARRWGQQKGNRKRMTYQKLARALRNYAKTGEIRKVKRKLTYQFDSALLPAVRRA
sequence,measurement,setting,value
TTCAAC,binding signal,FLI1,"1.3 fold enrichment (6-mer frequency, TF over GST control)"
same,binding signal,ELK1,"1.31 fold enrichment (6-mer frequency, TF over GST control)"
same,binding signal,GABPA,"1.24 fold enrichment (6-mer frequency, TF over GST control)"
same,binding signal,ERG,"1.26 fold enrichment (6-mer frequency, TF over GST control)"
same,binding signal,ELF1,"1.33 fold enrichment (6-mer frequency, TF over GST control)"
same,binding signal,EHF,"1.32 fold enrichment (6-mer frequency, TF over GST control)"
same,binding signal,SPI1,"1.28 fold enrichment (6-mer frequency, TF over GST control)"
same,binding signal,SPIB,"1.38 fold enrichment (6-mer frequency, TF over GST control)"
same,binding signal,ELK3,"1.29 fold enrichment (6-mer frequency, TF over GST control)"
same,binding signal,FEV,"1.29 fold enrichment (6-mer frequency, TF over GST control)"
same,binding signal,ETV5,"1.29 fold enrichment (6-mer frequency, TF over GST control)"
same,binding signal,HSF1,"1.14 fold enrichment (6-mer frequency, TF over GST control)"
same,binding signal,SPIC,"1.24 fold enrichment (6-mer frequency, TF over GST control)"
same,binding signal,ELF4,"1.28 fold enrichment (6-mer frequency, TF over GST control)"
same,binding signal,ELK4,"1.33 fold enrichment (6-mer frequency, TF over GST control)"
same,binding signal,ETV2,"1.31 fold enrichment (6-mer frequency, TF over GST control)"
same,binding signal,ELF3,"1.38 fold enrichment (6-mer frequency, TF over GST control)"
same,binding signal,CRX,"1.15 fold enrichment (6-mer frequency, TF over GST control)"
same,binding signal,ETV1,"1.35 fold enrichment (6-mer frequency, TF over GST control)"
